Hit rate of the full screen: of about 2,300 compounds, about 1,100 (48%) were called active. So high a share suggests a set chosen from earlier hits. The list shows a part of the results. Entries with a potency or affinity are not part of this list. Values without a mark were called inactive. How the calls were made is not given here.

The term inhibition denotes the relative decrease from the control value, in per cent.

The test is described as follows: inhibitors in S. typhi counter-screen strain, dose response, counter-screen for PhoP regulon inhibitor project, fluorescence, 4 h (AID 2384). The note with it: S. typhi GFP reporter counter-screen; series mostly up to 150 µM; inhibition: at the top concentration. Background: Counterscreens check selectivity or assay interference.
In the case of `O=C(On1c(-c2ccccc2)nc2ccccc2c1=O)c1ccco1`, the “inhibition” value was 33.5%.

In the case of `COc1ccc(N(C(=O)c2cccnc2)S(=O)(=O)c2cccc([N+](=O)[O-])c2)cc1`, the “inhibition” value was -26%.

In the case of `CCNC(=O)c1ccc(C2SCC(=O)N2CCc2ccccc2)cc1` (configuration not stated), the “inhibition” value is 16.3%.

For the compound `COc1ccc(C[C@H]2CN3C(=NC[C@H]3Cc3ccccc3)N2CCNC(=O)c2ccc(C)c(Br)c2)cc1`, the “inhibition” value was 32.1%.

In the case of `COc1ccc2c(C(=O)CN(C)C3CCCCC3)c[nH]c2c1`, the “inhibition” value was 24.3%.

As for `Cc1ccc(NC(=O)CCNC(=O)c2ccccc2)cc1F`, the “inhibition” value was 22.2%.

Take `CS(=O)(=O)N(CCc1ccccc1)CC(=O)Nc1ccc2c(c1)OCO2`: the “inhibition” value is 12.9%.

Take `O=C(CSCc1ccccc1)Nc1cccc(C(=O)Nc2ccc(C(=O)O)cc2)c1`: the “inhibition” value was 23.4%.

In the case of `Cc1ccnc(NC(=O)CCC(=O)N(CC(=O)NC2CCCCC2)C2CCCC2)c1`, the “inhibition” value is -6.73%.

With `CCN1CCN(CC(=O)Nc2ccc(C)c(Br)c2)CC1`, the “inhibition” value is 28.8%.

Regarding `CN1C2=CC=CC=CC2=[N+](C)C12C=CC(=[N+]([O-])[O-])C=C2[N+](=O)[O-]` (configuration not stated), the “inhibition” value is 18.4%.

For the compound `Cc1cccc(/C(N)=N/OC(=O)N2CCOCC2)c1`, the “inhibition” value was -7.33%.

Consider `Cc1ccn2cc(-c3ccc4c(c3)NC(=O)CO4)nc2c1`, for which the “inhibition” value was -22.3%.

With `CC(C)n1cnnc1SCC(=O)Nc1ccc(Br)cc1F`, the “inhibition” value is -11.7%.

As for `N#Cc1ccc(-c2ccc(OCC(=O)NCCCN3CCCC3=O)cc2)cc1`, the “inhibition” value was 29.4%.

For the compound `C1=C(CCNc2ncnc3c2[nH]c2ccccc23)CCCC1`, the “inhibition” value was 26.6%.

Turning to `COc1ccc(-n2ncc3c(NCc4ccccn4)ncnc32)cc1`, the “inhibition” value is -13.1%.

Regarding `Cc1ccc(/C=N/n2c(C)nc3ccccc3c2=O)s1`, the “inhibition” value is -5.54%.

As to `Cc1ccc(-c2[nH]ncc2/C=N/n2c(C)nc3ccccc3c2=O)cc1`, the “inhibition” value is -18.9%.

Turning to `O=C(C[n+]1cc(-c2ccccc2)n2c1CCC2)c1cccs1`, the “inhibition” value was 24%.

For the compound `CCOC(=O)Cc1csc(NC(=O)c2ccc(S(=O)(=O)N3CCCC3)cc2)n1`, the “inhibition” value was -2.31%.

Turning to `O=C(/C=C/c1ccc(O)cc1)c1ccccc1`, the “inhibition” value is 37.9%.

`COc1cccc(C2=NO[C@@H]3C(=O)N(Cc4ccccc4)C(=O)[C@H]23)c1OC`: the “inhibition” value is -11.5%.

Regarding `CCc1nnc(NS(=O)(=O)c2ccc(NC(=S)NC(=O)/C=C/c3ccc([N+](=O)[O-])cc3)cc2)s1`, the “inhibition” value was -7.86%.

Take `Cc1cc2ncn(/N=C/c3ccc([N+](=O)[O-])o3)c2cc1C`: the “inhibition” value was 13.4%.

Regarding `Cc1ccc2[nH]c(C(=O)O)c(NC(=O)CN3CCN(c4cccc(C)c4C)CC3)c2c1`, the “inhibition” value is 22.6%.

Turning to `Cc1ccc(C(C(=O)NCCc2ccccc2)N(C(=O)c2csnn2)C2CC2)o1` (configuration not stated), the “inhibition” value is 10%.

Turning to `[O-][n+]1c2ccccc2cc2ccccc21`, the “inhibition” value is 5.18%.

Turning to `Cc1ccc(S(=O)(=O)NCC(=O)OCN2C(=O)c3ccccc3C2=O)cc1`, the “inhibition” value is -19.2%.

With `CCCOc1ccc(N2C(=O)C3C(C(C)C)NC4(C(=O)c5ccccc5C4=O)C3C2=O)cc1` (configuration not stated), the “inhibition” value was -19.1%.

With `COc1ccc(-c2csc(N)n2)cc1F`, the “inhibition” value was 13.2%.

As to `Cc1nc2ccc(NC(=O)c3cccc(C(F)(F)F)c3)cc2o1`, the “inhibition” value was 10.5%.

Regarding `CNC(=O)Nc1cccc(C(F)(F)F)c1`, the “inhibition” value is 11.8%.

With `O=C(CNC(=O)Cn1ccc2ccccc2c1=O)NCCCN1CCCCCC1`, the “inhibition” value was 8.41%.

For `Cc1cc(C)cc(NC(=O)C(Sc2nnc(C)c(=O)[nH]2)c2ccccc2)c1` (configuration not stated), the “inhibition” value is -6.81%.

For `CCCC1C(c2ccc(OC)cc2)C(C#N)(C#N)C2(C#N)CC1(N)NC2=O` (configuration not stated), the “inhibition” value is -3.98%.

Turning to `O=C(Nc1ccc(Br)cc1)N1CCCCC1`, the “inhibition” value was 20.1%.

On to `CCNC(=S)N1CCN(CC)CC1`, for which the “inhibition” value is -4.27%.

Turning to `Cc1cc(Cl)ccc1OCCCC(=O)N1CCCc2ccccc21`, the “inhibition” value was 0.2%.

`O=C1NC(=S)S/C1=C1\Sc2ccccc2N1CCCS(=O)(=O)O`: the “inhibition” value was 11.1%.

As for `Cn1c(=O)c(=O)n(C)c2cc(S(=O)(=O)N3CCc4ccccc43)ccc21`, the “inhibition” value was -6.12%.

Consider `CN1Cc2ccccc2N(CC(=O)NCc2ccccc2)C1=O`, for which the “inhibition” value was -10.9%.

As to `Cc1cc(NC(=O)CSc2nnc(-c3cccnc3)n2N)no1`, the “inhibition” value is -8.4%.

`O=C1N/C(=C/c2ccc(N3CCOCC3)cc2)C(=O)N1Cc1ccc(F)cc1`: the “inhibition” value was 2.94%.

As for `O=C(OCc1nc2ccccc2s1)c1ccco1`, the “inhibition” value was 10.9%.

In the case of `O=C(O)CC/C(=C\c1ccccc1[N+](=O)[O-])c1nc2ccccc2s1`, the “inhibition” value is 8.67%.

For the compound `CCOc1ccc(-c2nc(N)ncc2-c2ccccc2)c(O)c1`, the “inhibition” value is 25.4%.

As for `C/C(=N\Nc1ccc(C)c(Cl)c1)c1cccnc1`, the “inhibition” value was -7.12%.

With `CCOc1ccc(NC(N)=O)cc1`, the “inhibition” value is -13.1%.

Regarding `CCOC(=O)c1ccc(NC(=O)C2CCC(CNc3c(N4CCOCC4)c(=O)c3=O)CC2)cc1` (configuration not stated), the “inhibition” value is -13.8%.

As for `Cc1nnc(SCC(=O)N(C(C)C)C(C)C)[nH]c1=O`, the “inhibition” value was -4.9%.

As for `CCc1nc(SCC(=O)Nc2ccc(N(C)C)cc2)c2ccccc2n1`, the “inhibition” value is -6.88%.

`O=C(NCCCNc1ccnc2cc(Cl)ccc12)c1ccccc1F`: the “inhibition” value was 30.5%.

With `C#CCOC(=O)c1ccccc1C(=O)OCC#C`, the “inhibition” value is 21.1%.

In the case of `COc1ccc(NC(=O)Cn2cnc3c(cnn3C(C)(C)C)c2=O)cc1OC`, the “inhibition” value is -17.3%.

As to `Cc1nc2cc(C(=O)N3CCC4(CC3)OCCO4)ccc2n1-c1cccc(F)c1`, the “inhibition” value is -31.9%.

For `COC(=O)c1ccc(NC(=O)CO/N=C2\CCCc3nonc32)cc1`, the “inhibition” value was 2.9%.

(Values after PubChem BioAssay AID2384 (Southern Research Specialized Biocontainment Screening …, 2010).)
